Measured values from PubChem BioAssay (Tox21).
Inconclusive results are not listed. Activity calls are given as the source filed them. Unless noted, calls come from the whole dose curve; as a rule, active = well fitted cell-killing curve with a large enough effect in the repeat runs; inconclusive = weak or mixed curves, or effect the other way; inactive = no such curve, though single readings can be large or run the other way.

Target: Peroxisome proliferator-activated receptor gamma (Homo sapiens) (UniProt P37231)
Experiment: qHTS assay to identify small molecule antagonists of the peroxisome proliferator-activated receptor gamma (PPARg) signaling pathway (AID 743191; calls by dose curve; note: nearly all actives have a fitted effect of over 30% in size)
Conditions: HEK293H PPARg-UAS-bla, beta-lactamase ratio, antagonist, 17 h; series mostly up to 62.6 µM; ratio activity, negative = inhibition: at the top concentration
Outline: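 GeneBLAzer PPARg UAS-bla HEK293H cells carrying a UAS-driven beta-lactamase reporter were plated at 3000 cells/well, preincubated 5 h at 37C, then given compound for 17 h at 37C; LiveBLAzer B/G FRET substrate was read after 1 h at room temperature.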
% is set by controls: 0 for no effect and ±100 for the full control effect.

Peroxisome proliferator-activated receptor gamma (Homo sapiens), sequence (P37231 whole entry, looked up): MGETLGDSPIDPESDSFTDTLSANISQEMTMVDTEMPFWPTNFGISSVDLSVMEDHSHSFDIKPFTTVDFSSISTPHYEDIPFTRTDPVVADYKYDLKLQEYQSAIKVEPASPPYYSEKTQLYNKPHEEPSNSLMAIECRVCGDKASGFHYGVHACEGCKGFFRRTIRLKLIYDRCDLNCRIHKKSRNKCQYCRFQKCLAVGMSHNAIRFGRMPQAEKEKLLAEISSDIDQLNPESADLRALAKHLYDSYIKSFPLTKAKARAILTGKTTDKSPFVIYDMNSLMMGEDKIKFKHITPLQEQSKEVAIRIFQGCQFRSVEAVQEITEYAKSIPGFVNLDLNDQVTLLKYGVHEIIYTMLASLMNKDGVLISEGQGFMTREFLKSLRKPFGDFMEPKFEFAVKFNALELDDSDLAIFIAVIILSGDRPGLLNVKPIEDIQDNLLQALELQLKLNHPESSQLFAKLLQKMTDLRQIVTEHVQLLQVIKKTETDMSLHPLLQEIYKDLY

| Structure (SMILES) | ratio activity, negative = inhibition |
| --- | --- |
| NNS(=O)(=O)c1ccc(Oc2ccc(S(=O)(=O)NN)cc2)cc1 | 4.6% (inactive) |
| OCC(CBr)(CBr)CBr | -21.5% (inactive) |
| NC(Cc1ccc(F)cc1)C(=O)O (stereo unspecified) | 6.5% [at 5.95 µM] (inactive) |
| CCOc1ccccc1N | -0.058% (inactive) |
| CN1[C@@H]2CC[C@H]1CC(OC(=O)c1c[nH]c3ccccc13)C2 (stereo partly specified) | 10.2% (inactive) |
| O=[N+]([O-])c1nccn1CO[C@@H](CO)[C@H](O)CO | -0.675% (inactive) |
| CNCCC(Oc1ccccc1OC)c1ccccc1 (stereo unspecified) | 6.83% (inactive) |
| CCCOCCC | -0.957% (inactive) |
| NC(=O)Cc1cccc(C(=O)c2ccccc2)c1N | -2.08% (inactive) |
| Cc1cc(S(=O)(=O)O)c(N)cc1Cl | 3.28% [at 81.1 µM] (inactive) |
| CN(CCCN1c2ccccc2CCc2ccccc21)CC(=O)c1ccc(Cl)cc1 | -11.1% (inactive) |
| COC(=O)c1ccc2cc(C(=O)OC)ccc2c1 | 8.38% [at 29.1 µM] (inactive) |
| COC(=O)N[C@H](C(=O)N[C@@H](Cc1ccccc1)[C@@H](O)CN(Cc1ccc(-c2ccccn2)cc1)NC(=O)[C@@H](NC(=O)OC)C(C)(C)C)C(C)(C)C | -13.3% (inactive) |
| Cn1cnc2c(F)c(Nc3ccc(Br)cc3Cl)c(C(=O)NOCCO)cc21 | -11.7% (inactive) |
| CC[C@H]1CC[C@H](NCc2cc3c(cc2OC)[C@H]2C[C@H]2C(=O)N3C)[C@H](c2ccccc2)N1 | -22.9% (inactive) |

System: not listed separately
Experiment: qHTS assay to identify small molecule antagonists of the peroxisome proliferator-activated receptor gamma (PPARg) signaling pathway - cell viability counter screen (AID 743194); note: nearly all actives have a fitted effect of over 55% in size; note: potency is the fitted concentration of half-maximal effect
Conditions: PPARg-bla HEK293H viability, CellTiter-Glo luminescence, 17 h, co-treated with 50 nM rosiglitazone; series mostly up to 62.6 µM; activity change, negative = cytotoxicity: at the top concentration
Outline: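 PPARg-UAS-bla HEK293H cells were plated, rested 5 h at 37 C, then treated with compounds plus rosiglitazone (50 nM final) for 17 h at 37 C; viability was then read by CellTiter-Glo luminescence after 30 min at room temperature.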

| Structure (SMILES) | activity change, negative = cytotoxicity | Potency |
| --- | --- | --- |
| NNS(=O)(=O)c1ccc(Oc2ccc(S(=O)(=O)NN)cc2)cc1 | -0.663% (inactive) | – |
| CC1=C(CC(=O)O)c2cc(F)ccc2/C1=C\c1ccc(S(C)(=O)=O)cc1 | 8.4% (inactive) | – |
| CN(C)C(=O)NC1(c2ccccc2)CCN(CCC[C@]2(c3ccc(Cl)c(Cl)c3)CCCN(C(=O)c3ccccc3)C2)CC1 | -20% [at 29.1 µM] (inactive) | – |
| CC(C)=CCCC(C)CCOC=O (stereo unspecified) | – | 43.6 µM (active) |
| NC(Cc1ccc(F)cc1)C(=O)O (stereo unspecified) | -1.09% [at 5.95 µM] (inactive) | – |
| O=c1oc2c(O)c(O)cc3c(=O)oc4c(O)c(O)cc1c4c23 | 5.99% [at 29.1 µM] (inactive) | – |
| O=C1CCCc2ccccc21 | 11.1% [at 81.1 µM] (inactive) | – |
| CCOc1ccccc1N | 20.6% (inactive) | – |
| O=c1[nH]c(=O)n([C@H]2C[C@H](O)[C@@H](CO)O2)cc1C(F)(F)F | 5.35% (inactive) | – |
| CN1CCC[C@@H]1Cc1c[nH]c2ccc(CCS(=O)(=O)c3ccccc3)cc12 | 0.173% (inactive) | – |
| CN1[C@@H]2CC[C@H]1CC(OC(=O)c1c[nH]c3ccccc13)C2 (stereo partly specified) | 7.25% (inactive) | – |
| Nc1ccc(Oc2ccc(N)c(N)c2)cc1 | -13% (inactive) | – |
| O=[N+]([O-])c1nccn1CO[C@@H](CO)[C@H](O)CO | 4.87% (inactive) | – |
| CNCCC(Oc1ccccc1OC)c1ccccc1 (stereo unspecified) | -29.9% (inactive) | – |
| OCc1ccccc1O | 11.8% (inactive) | – |
| CCCOCCC | 22.7% (inactive) | – |
| NC(=O)Cc1cccc(C(=O)c2ccccc2)c1N | 7.1% (inactive) | – |
| Cc1cc(S(=O)(=O)O)c(N)cc1Cl | 19% [at 81.1 µM] (inactive) | – |

| Structure (SMILES) | activity change, negative = cytotoxicity | Potency |
| --- | --- | --- |
| OC[C@H]1O[C@@H](O[C@H]2[C@H](O)[C@@H](O)[C@H](O)O[C@@H]2CO)[C@H](O)[C@@H](O)[C@H]1O | 0.0776% (inactive) | – |
| CN(CCCN1c2ccccc2CCc2ccccc21)CC(=O)c1ccc(Cl)cc1 | 8.07% (inactive) | – |
| CC1=C2[C@H](/C=C(\C)C(=O)O)CC[C@@H](C)[C@H]2CC1 | 10.6% [at 81.1 µM] (inactive) | – |
| CCCCC(=O)O[C@]1(C(=O)CO)[C@H](C)C[C@H]2[C@@H]3CCC4=CC(=O)C=C[C@]4(C)[C@@]3(F)[C@@H](O)C[C@@]21C | -22.3% (inactive) | – |
| CCCCCCCCCCCCOCCOS(=O)(=O)O | 7.04% (inactive) | – |
| CC1(O)CSC(C)(O)CS1 (stereo unspecified) | -13.2% (inactive) | – |
| COC(=O)c1ccc2cc(C(=O)OC)ccc2c1 | -16.2% [at 29.1 µM] (inactive) | – |
| CCCCNC(=S)NCCCC | -9.5% (inactive) | – |
| COC(=O)N[C@H](C(=O)N[C@@H](Cc1ccccc1)[C@@H](O)CN(Cc1ccc(-c2ccccn2)cc1)NC(=O)[C@@H](NC(=O)OC)C(C)(C)C)C(C)(C)C | 8.31% (inactive) | – |
| Cn1cnc2c(F)c(Nc3ccc(Br)cc3Cl)c(C(=O)NOCCO)cc21 | 0.977% (inactive) | – |
| O=C(Cl)c1cccc([N+](=O)[O-])c1 | -10.9% (inactive) | – |
| CC(C)Nc1nc(N)nc(Cl)n1 | 30.3% (inactive) | – |
| O=C(O[C@@H](C(=O)O)[C@@H](OC(=O)c1ccccc1)C(=O)O)c1ccccc1 | 7.08% [at 81.1 µM] (inactive) | – |
| CC[C@H]1CC[C@H](NCc2cc3c(cc2OC)[C@H]2C[C@H]2C(=O)N3C)[C@H](c2ccccc2)N1 | 1.98% (inactive) | – |
| CC1=NN(c2cc(Cl)c(S(=O)(=O)O)cc2Cl)C(=O)C1N=Nc1ccc(S(=O)(=O)O)cc1 (stereo unspecified) | -15.7% (inactive) | – |
| CCC(=O)c1ccc2c(c1)N(CCCN(C)C)c1ccccc1S2 | -17.3% (inactive) | – |
| CN1CCN(C2=Nc3cc(F)ccc3Cc3ccccc32)CC1 | -10.7% (inactive) | – |

System: not listed separately
Experiment: qHTS assay for small molecule agonists of the antioxidant response element (ARE) signaling pathway (AID 743202; active = well fitted activation curve with a large enough effect in the signal ratio in the repeat runs, not every such curve was filed as active; the % refers to the signal ratio)
Conditions: HepG2 ARE-bla reporter, beta-lactamase FRET, 16 h; series mostly up to 73.3 µM; activation: at the top concentration
Outline: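 Compounds delivered in DMSO to ARE-bla HepG2 cells (2,000 cells/well, pre-incubated 5 h) and left 16 h at 37 C. LiveBLAzer B/G FRET substrate then added for 2 h at RT before fluorescence reading.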

| Structure (SMILES) | activation |
| --- | --- |
| NNS(=O)(=O)c1ccc(Oc2ccc(S(=O)(=O)NN)cc2)cc1 | -3.39% (inactive) |
| NC(Cc1ccc(F)cc1)C(=O)O (stereo unspecified) | -7.28% [at 8.36 µM] (inactive) |
| O=C1CCCc2ccccc21 | -11.3% [at 94.8 µM] (inactive) |
| CCOc1ccccc1N | -4.8% (inactive) |
| CN1CCC[C@@H]1Cc1c[nH]c2ccc(CCS(=O)(=O)c3ccccc3)cc12 | 0.384% (inactive) |
| CN1[C@@H]2CC[C@H]1CC(OC(=O)c1c[nH]c3ccccc13)C2 (stereo partly specified) | -6.11% (inactive) |
| O=[N+]([O-])c1nccn1CO[C@@H](CO)[C@H](O)CO | -0.0548% (inactive) |
| CNCCC(Oc1ccccc1OC)c1ccccc1 (stereo unspecified) | -12% (inactive) |
| CCCOCCC | -0.211% (inactive) |
| NC(=O)Cc1cccc(C(=O)c2ccccc2)c1N | 1.02% (inactive) |
| OC[C@H]1O[C@@H](O[C@H]2[C@H](O)[C@@H](O)[C@H](O)O[C@@H]2CO)[C@H](O)[C@@H](O)[C@H]1O | -10.2% (inactive) |
| COC(=O)c1ccc2cc(C(=O)OC)ccc2c1 | -7.5% [at 34.3 µM] (inactive) |
| O=C(Cl)c1cccc([N+](=O)[O-])c1 | -1.03% (inactive) |
| CC(C)Nc1nc(N)nc(Cl)n1 | 7.33% (inactive) |
| O=C(O[C@@H](C(=O)O)[C@@H](OC(=O)c1ccccc1)C(=O)O)c1ccccc1 | -7.65% [at 94.8 µM] (inactive) |
| CC1=NN(c2cc(Cl)c(S(=O)(=O)O)cc2Cl)C(=O)C1N=Nc1ccc(S(=O)(=O)O)cc1 (stereo unspecified) | -1.16% (inactive) |
